# Values joined by “and” are separate entries in the source; they are usually repeats but may differ in a detail not shown here. Equal values may be shown once. Active and inactive are the calls of the source.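 How the source made its calls, unless noted: active means mean z-score across replicates of 1.96 or higher in either the MELAS or the Rieske mutant cell line; inactive means the rest.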
# Assays:
# [1] = P. berghei load reduction in hepatocytes – cell-based, HepG2, luciferase luminescence, HepG2 viability, primary screen (AID 624349; in the data active means parasite load remaining mostly below about 12%, no sharp cut-off; inactive means mostly above about 10%;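 further: 100% = mean of DMSO negative control wells on the same plate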); conditions: P. berghei liver stage in HepG2, luciferase luminescence, concentration not given here; parasite load remaining: stronger effect = lower value; viability: measured here: HepG2 viability without parasites
# [2] = Wnt pathway potentiators raising nuclear beta-catenin – imaging, WNT3A-conditioned medium, mouse C2C12, NPC library, primary screen (AID 1117326; in the data active means nuclear beta-catenin stimulation mostly above about 4.2%, no sharp cut-off; inactive means mostly below about 10%); conditions: stronger effect = higher value
# [3] = stimulators of insulin release from INS-1E, primary screen, cell-based, 5 mM glucose, NPC library (AID 1117329;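 active means compound raises insulin release from rat beta cells at 5 mM glucose, no numeric limit stated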); conditions: rat INS-1E insulin secretion, at 10 µM, stronger effect = higher value
# [4] = growth inhibition of GSK3B-pretreated HCT116 cells – cell-based, CellTiter-Glo, 0.2 to 20 µM (AID 1117336;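 active means compounds lowering colon cancer cell viability after pretreatment blocking the GSK3B kinase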); conditions: HCT116 viability after GSK3B inhibitor, at 20 µM, stronger effect = higher value
# [5] = inhibition of endothelial tube formation, primary screen, imaging, VEGF stimulated, CD31 staining, tube area, NPC library (AID 1117340;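 active means compound that reduces growth-factor-driven endothelial tube area in a mixed cell culture, no cutoff stated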); conditions: VEGF-stimulated ADSC/ECFC co-culture, at 10 µM, stronger effect = higher value
# [6] = GLP1 release stimulators, primary, NCI-H716, NPC library (AID 1117341;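 active means compound raises GLP1 secretion from the human gut endocrine cells, with no numeric limit stated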); conditions: NCI-H716 cells, at 10 µM, stronger effect = higher value
# [7] = HCT116 colon cancer cell growth inhibition, primary screen, CellTiter-Glo luminescence, NPC library (AID 1117342;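 active means compounds that lower survival of HCT116 colon cancer cells in the luminescence readout, no numeric limit stated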); conditions: at 20 µM (top of the series)
# [8] = reduced SW480 viability measured with CellTiter-Glo, NPC library, primary (AID 1117343;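 active means compounds that lower viability of the colon cancer cells in the luminescence readout, with no numeric limit stated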); conditions: CellTiter-Glo luminescence; at 20 µM (top of the series) unless noted
# [9] = NPC library primary testing for decreased DLD-1 cell viability via CellTiter-Glo (AID 1117346;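 active means compounds that lower survival of DLD-1 colon cancer cells in the luminescence readout, no cutoff given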); conditions: DLD-1 viability, CellTiter-Glo luminescence; at 20 µM (top of the series)
# [10] = EMT-state selective cytotoxicity in co-culture – imaging, PC-3E GFP, TEM4-18 mCherry, primary screen (AID 1345086;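 active means compounds killing one labelled cell type while sparing the other, by normalised counts and ratio limits, not self-fluorescent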;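 on all read-outs here: cells exposed to compound for 72 h before imaging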;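 on red/green cell ratio (normalised): normalised mesenchymal count divided by normalised epithelial count so high means epithelial killing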); conditions: PC-3E GFP / TEM4-18 mCherry co-culture, imaging cell counts, at 1 µM; for red/green cell ratio (normalised): actives lie on both sides, counts scaled to control wells, 1 = unselective
# [11] = viability loss with induced miR-34 in A549 – imaging, A549 dox-inducible miR-34, nuclei and caspase counts, primary screen (AID 1347080;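 active means compounds whose cell count with miR-34 switched on is under 0.7 times the count with it off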); conditions: A549 miR-34 inducible, Hoechst nuclei count, 48 h
# [12] = MELAS cybrid and Rieske KO viability enhancers – cell-based, MELAS cybrids, Rieske KO mouse fibroblasts, CellTiter-Glo, primary screen (AID 1508586); conditions: low glucose;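 further: z relative to plate mean and SD of compound and empty wells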
# [13] = molecular target: NAD(+) hydrolase SARM1 (Homo sapiens) (UniProt Q6SZW1); assay: blocking NAD cleavage by SARM1 SAM-TIR – cell lysate, NAD-Glo luminescence (AID 1508614;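 active means compound whose remaining NAD level is above about 45 nM, limit read from the data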); conditions: SAM-TIR HEK293T lysate NADase, at 1 µM, stronger effect = higher value
# [14] = growth inhibition, single agent or in combination, cell-based, chromothripsis tumors, cisplatin or BGB combos (AID 1671449; in the data active means inhibition above about 80%;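 further: cells exposed for 96 hours; 0% = vehicle DMSO and 100% = killing by high DMSO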); conditions: LFS_MB_P medulloblastoma cells
# [15] = growth inhibition, single agent and combos, cell-based, chromothripsis tumors, cisplatin or BGB combos (AID 1671450; in the data active means inhibition above about 80%;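 further: cells exposed to compound for four days; 0% = vehicle DMSO and 100% = cell killing by high DMSO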); conditions: HDN33 neuroblastoma cells, stronger effect = higher value
# [16] = growth inhibition, single agents and combos, ICB984, cell-based, cisplatin or BGB combos, synergistic combos for chromothripsis tumors (AID 1671451; call rule not given here;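 further: cells exposed for 96 hours before readout; 0% = vehicle DMSO and 100% = killing by high DMSO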); conditions: ICB984 medulloblastoma cells, drug combinations, stronger effect = higher value
# [17] = growth inhibition, single agents and combos, HTB85, cell-based, BGB or cisplatin IC20 combos, synergistic combos for chromothripsis tumors (AID 1671453; in the data active means inhibition above about 80%;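 further: cells exposed for 96 hours before readout; 0% = vehicle DMSO and 100% = high DMSO killing control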); conditions: HTB85 osteosarcoma cells, drug combinations, stronger effect = higher value
# [18] = growth inhibition, MDA-MB-436, cell-based, BGB or cisplatin combos, synergistic combos for chromothripsis tumors (AID 1671458; call rule not given here;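 further: cells exposed for 96 hours; 0% = vehicle DMSO and 100% = killing by high DMSO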); conditions: MDA-MB-436 breast carcinoma growth inhibition, drug combinations, stronger effect = higher value
# [19] = measured here: epithelial PC-3E GFP cell survival
# [20] = measured here: mesenchymal TEM4-18 mCherry cell survival
# [21] = stronger effect = lower value, cell number ratio, induced over uninduced
# [22] = measured here: relative caspase fold change +Dox/-Dox
# [23] = measured here: total cells with miR-34 induction, stronger effect = lower value
# [24] = measured here: total cells without miR-34 induction
# [25] = MELAS cybrid survival, CellTiter-Glo 48 h, stronger effect = higher value
# [26] = Rieske KO mouse fibroblast survival, CellTiter-Glo 72 h
# NAD(+) hydrolase SARM1 (Homo sapiens), sequence (Q6SZW1 whole entry, looked up): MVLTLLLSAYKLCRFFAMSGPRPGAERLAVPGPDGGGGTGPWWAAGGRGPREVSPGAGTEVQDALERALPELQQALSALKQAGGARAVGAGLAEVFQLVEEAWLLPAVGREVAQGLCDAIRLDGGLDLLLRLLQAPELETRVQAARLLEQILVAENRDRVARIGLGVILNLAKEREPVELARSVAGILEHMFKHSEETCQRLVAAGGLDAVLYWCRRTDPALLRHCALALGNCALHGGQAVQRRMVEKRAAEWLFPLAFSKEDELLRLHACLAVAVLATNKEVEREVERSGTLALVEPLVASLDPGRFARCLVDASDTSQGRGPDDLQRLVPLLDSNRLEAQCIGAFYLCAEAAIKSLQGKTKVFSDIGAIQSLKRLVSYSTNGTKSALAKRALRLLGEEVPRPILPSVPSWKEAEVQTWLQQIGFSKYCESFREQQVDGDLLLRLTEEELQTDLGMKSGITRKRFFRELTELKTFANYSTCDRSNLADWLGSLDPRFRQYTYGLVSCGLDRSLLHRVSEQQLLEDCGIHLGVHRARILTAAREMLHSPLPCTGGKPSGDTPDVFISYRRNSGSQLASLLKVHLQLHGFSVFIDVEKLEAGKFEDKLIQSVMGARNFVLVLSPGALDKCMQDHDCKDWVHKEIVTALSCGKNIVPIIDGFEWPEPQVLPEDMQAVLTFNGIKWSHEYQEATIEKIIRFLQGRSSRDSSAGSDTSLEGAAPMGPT
structure (smiles),measurement,setting,value
CC(C)Cn1cnc2c(N)nc3ccccc3c21,parasite load remaining,[1],11.9% (inactive)
same,viability,[1],62.5%
same,nuclear beta-catenin stimulation,[2]; at 10 µM,1.6% (inactive)
same,nuclear beta-catenin stimulation,"[2]; stimulation, at 2 µM",0.2%
same,insulin secretion stimulation,[3],0% (inactive)
same,viability decrease,[4],-1.15% (inactive)
same,tube area decrease,[5],-3.6% (inactive)
same,GLP1 secretion stimulation,[6],0.6% (inactive)
same,inhibition of viability,[7],-6.6% (inactive)
same,viability decrease (inhibition),[8],49.5% (inactive)
same,viability decrease (inhibition),[9],0.7% (inactive)
same,red/green cell ratio (normalised),[10],1.33 (inactive)
same,normalised cell number,[10]; [19],1.11
same,normalised cell number,[10]; [20],1.48
same,fold change,[11]; [21],0.846 (inactive)
same,fold change,[11]; [22],0.971
same,cell count,[11]; [23],9200
same,cell count,[11]; [24],10900
same,z-score,[12]; [25],0.0496 (inactive) and 0.611 (inactive)
same,z-score,[12]; [26],0.716 and 0.772
same,remaining NAD,[13],10 nM (inactive)
CC(S)C(=O)NCC(=O)O (centres undefined),nuclear beta-catenin stimulation,[2]; at 10 µM,-0.5% (inactive)
same,nuclear beta-catenin stimulation,"[2]; stimulation, at 2 µM",0.7%
same,insulin secretion stimulation,[3],-0.8% (inactive)
same,viability decrease,[4],-7.03% (inactive)
same,tube area decrease,[5],17.7% (inactive)
same,GLP1 secretion stimulation,[6],-1.7% (inactive)
same,inhibition of viability,[7],-7.95% (inactive)
same,viability decrease (inhibition),[8],46.8% (inactive)
same,viability decrease (inhibition),[9],0.37% (inactive)
same,red/green cell ratio (normalised),[10],0.9 (inactive)
same,normalised cell number,[10]; [19],1.06
same,normalised cell number,[10]; [20],0.94
same,fold change,[11]; [21],0.956 (inactive) and 0.886 (inactive)
same,fold change,[11]; [22],0.809 and 0.891
same,cell count,[11]; [23],8410 and 8420
same,cell count,[11]; [24],8800 and 9500
same,z-score,[12]; [25],-0.286 (inactive)
same,z-score,[12]; [26],0.558
same,remaining NAD,[13],10 nM (inactive)
CNC1CCCN(c2c(F)cc3c(=O)c(C(=O)O)cn(C4CC4)c3c2OC)C1 (centres undefined),nuclear beta-catenin stimulation,[2]; at 10 µM,-0.1% (inactive)
same,nuclear beta-catenin stimulation,"[2]; stimulation, at 2 µM",0%
same,insulin secretion stimulation,[3],5.75% (inactive)
same,viability decrease,[4],42.9% (inactive)
same,tube area decrease,[5],-9% (inactive)
same,GLP1 secretion stimulation,[6],1.4% (inactive)
same,inhibition of viability,[7],10.1% (inactive)
same,viability decrease (inhibition),[8],6% (inactive)
same,viability decrease (inhibition),[9],-25.9% (inactive)
same,red/green cell ratio (normalised),[10],1.13 (inactive)
same,normalised cell number,[10]; [19],1.05
same,normalised cell number,[10]; [20],1.18
same,fold change,[11]; [21],0.938 (inactive)
same,fold change,[11]; [22],0.74
same,cell count,[11]; [23],8330
same,cell count,[11]; [24],8880
same,z-score,[12]; [25],-0.145 (inactive)
same,z-score,[12]; [26],0.59
same,inhibition,"[14]; at 0.5 µM, stronger effect = higher value",6.49% (inactive)
same,inhibition,"[14]; measured here: combination with BGB IC20, at 0.005 µM",-28.5%
same,inhibition,"[14]; measured here: combination with BGB IC40, at 0.005 µM",-37.4%
same,inhibition,"[14]; measured here: combination with BGB IC40, at 0.05 µM",-26.1%
same,inhibition,"[14]; measured here: combination with cisplatin, at 0.5 µM, stronger effect = higher value",1.25%
same,inhibition,"[14]; measured here: combination with cisplatin, at 5 µM, stronger effect = higher value",-35.3%
same,inhibition,"[15]; BGB combo, at 5 µM",-29.7%
same,inhibition,[15]; at 0.5 µM,-41% (inactive)
same,inhibition,"[15]; cisplatin combo, at 5 µM",-60.5%
same,inhibition,"[15]; measured here: with BGB IC20 combination, at 0.5 µM",-39.7%
same,inhibition,"[15]; measured here: with cisplatin IC20 combination, at 0.5 µM",-37.4%
same,inhibition,"[15]; single agent, at 5 µM",-52%
same,inhibition,"[16]; BGB IC20 combo, at 0.005 µM",-26.8%
same,inhibition,"[16]; BGB IC40 combo, at 0.005 µM",-20.1%
same,inhibition,"[16]; BGB IC40 combo, at 0.05 µM",-26.3%
same,inhibition,[16]; at 0.5 µM,-21.9% (inactive)
same,inhibition,"[16]; cisplatin combo, at 0.05 µM",-26.3%
same,inhibition,"[16]; cisplatin combo, at 0.5 µM",-35.1%
same,inhibition,"[16]; cisplatin combo, at 5 µM",-31.2%
same,inhibition,"[16]; measured here: 5 uM single agent, at 5 µM",-13.6%
same,inhibition,[17]; at 0.5 µM,-23.2% (inactive)
same,inhibition,"[17]; measured here: with BGB IC20, at 0.5 µM",-35.9%
same,inhibition,"[17]; measured here: with BGB IC20, at 5 µM",-27.5%
same,inhibition,"[17]; measured here: with cisplatin IC20, at 0.5 µM",-20.5%
same,inhibition,"[17]; measured here: with cisplatin IC20, at 5 µM",-18.5%
same,inhibition,"[17]; single agent, at 5 µM",-28.7%
same,inhibition,[18]; at 0.5 µM,-22.5% (inactive)
same,inhibition,"[18]; measured here: BGB combination, at 0.5 µM",-19.9%
same,inhibition,"[18]; measured here: BGB combination, at 5 µM",-19.5%
same,inhibition,"[18]; measured here: cisplatin combination, at 0.5 µM",-36.1%
same,inhibition,"[18]; measured here: cisplatin combination, at 5 µM",-11.6%
